Results from the supplement of paper PMC3842684.

Assays:
[1] = test system: P. falciparum NF54-pfs16-GFP early (I-III) stage gametocytes; assay: relative % inhibition of viable gametocyte number; higher = more gametocytocidal; details: stage: early (I-III) gametocyte, incubation 72 h
In short: (§1)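 Viable gametocytes were counted by confocal imaging as elongated GFP objects carrying MitoTracker Red signal above a cut-off, after 72 h of compound exposure (5 or 0.5 µM) at 37°C in 5% CO2 and 5% O2 and overnight staining. The NF54 pfs16-GFP gametocytes had been magnet-isolated at early (I/IIa, day 2) or late (day 8) stage and plated at 10% parasitaemia, 0.1% haematocrit in 384-well poly-D-lysine imaging plates. Relative inhibition was normalised to vehicle and positive-control wells within each plate.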

[2] = test system: P. falciparum NF54-pfs16-GFP late (IV-V) stage gametocytes; assay: as above; details: stage: late (IV-V) gametocyte, incubation 72 h
In short: as §1

Row | Structure (SMILES) | relative % inhibition ([1]; 0.5 µM) | relative % inhibition ([1]; 5 µM) | relative % inhibition ([2]; 0.5 µM) | relative % inhibition ([2]; 5 µM)
1 | Nc1nc(Nc2cccc(F)c2)nc2ccccc12 | 5.49% | -3.66% | 15.1% | 2.78%
2 | CCN(Cc1ccccc1)C1CCN(Cc2cc(Br)ccc2O)CC1 | 27.8% | 99% | 35.1% | 68.6%
3 | CC(C)c1ccc(CNCC(O)c2ccccc2)cc1 (configuration not stated) | 5.28% | 89.6% | 17.3% | 39.8%
4 | COc1ccc(-c2nc(N3CCN(C(=O)C4CCCCC4)CC3)c3c4c(sc3n2)CCCC4)cc1 | -24.1% | 55.7% | 92.2% | 86.8%
5 | COc1ccccc1C(=O)ON=C(N)Cc1cccc2ccccc12 | 13.9% | 78% | 5.05% | 92.5%
6 | O=C1c2ccccc2-c2nnc(-c3ccc(Br)cc3)cc21 | 16.6% | 10% | 75.4% | 88.5%
7 | CCCCNCC(O)(c1ccc(Cl)cc1)c1ccc(Cl)cc1 | 10.1% | 88.5% | 12.2% | 44%
8 | CCOc1ccc(C=Cc2nc(=O)c3ccccc3o2)cc1 | 4.08% | 22.2% | 22.3% | 21.6%
9 | O=C(CCc1ccccc1)c1ccccc1OCC(O)CN1CCCCC1 (configuration not stated) | 12.7% | 96.8% | 15% | 48.2%
10 | OC1CCCCC1C1(NC(=S)Nc2ccccc2)CCCCC1 (configuration not stated) | 2.55% | 71.5% | 33.8% | 90.8%
11 | COc1ccccc1N=C1C(=O)c2ccccc2C(O)=C1N1CCCCC1 | 21.8% | 44.6% | -11.2% | 10.5%
12 | COc1cccc(NC(=O)Cn2c(C)c(C#N)c3ccccc32)c1 | 17% | 45.2% | -4.97% | 29.8%
13 | COc1cc2cc(C(=O)Nc3ccccc3)c(N)nc2cc1OC | 16.8% | 99% | 3.1% | -13.4%
14 | CCOc1cc2c(cc1OCC)C(c1cc(Cl)ccc1O)NCC2 (configuration not stated) | 13% | 102% | 19% | 26.7%
15 | Fc1ccc2[nH]c3c(NCCCN4CCOCC4)ncnc3c2c1 | 18.8% | 97.3% | -16.8% | 22.9%
16 | COc1ccc(C2c3ccc4ccccc4c3Oc3ncn(CCCn4ccnc4)c(=N)c32)cc1OC (configuration not stated) | 59.1% | -9.76% | 49.2% | 74.6%
17 | COc1ccc(C(=O)NC(c2ccc(Cl)cc2Cl)c2cc(Cl)c3cccnc3c2O)cc1 (configuration not stated) | 42.5% | 107% | 50.9% | 98.7%

Row | Structure (SMILES) | relative % inhibition ([1]; 0.5 µM) | relative % inhibition ([1]; 5 µM) | relative % inhibition ([2]; 0.5 µM) | relative % inhibition ([2]; 5 µM)
18 | O=C(CCl)NCCOc1ccc(Cl)cc1Cl | 24% | 9.39% | 8.06% | 5.3%
19 | CCC(C)NCC(O)(c1ccc(Cl)cc1)c1ccc(Cl)cc1 (configuration not stated) | 16.2% | 102% | 27.1% | 58.3%
20 | CCOc1cc(Cl)c(C(C)NC(=O)c2ccccc2)cc1OCC (configuration not stated) | 15.1% | 34.5% | 8.2% | 38.7%
21 | O=C1c2ccccc2C2=Nc3ccccc3SC(c3cccc(F)c3)C12 (configuration not stated) | 30.8% | 27.4% | 43.7% | 83.8%
22 | Cc1ccc2nc(C)cc(Nc3cccc(C(F)(F)F)c3)c2c1 | -7.3% | 60.2% | 26.7% | 19.3%
23 | COc1ccc(N2CCN(C(CNC(=O)C3CCCCC3)c3ccc4c(c3)OCO4)CC2)cc1 (configuration not stated) | 22.8% | 8.98% | 35.1% | 50.7%
24 | O=C(NC(c1ccccc1)c1ccc2cccnc2c1O)c1ccccc1 (configuration not stated) | 31.4% | 95.3% | 35.8% | 86.9%
25 | CN1CCN(c2nc(Nc3ccc(O)cc3)nc3ccccc23)CC1 | -17.7% | -9.15% | -10.7% | -15.5%
26 | Oc1ccccc1CN1CCC2(CCCN(Cc3ccccc3F)C2)C1 (configuration not stated) | 32.5% | 93.8% | 34.9% | 61.2%
27 | CCOC(=O)C1=C(c2ccccc2)N=c2sc(=Cc3cc(C)n(-c4ccc(F)cc4)c3C)c(=O)n2C1c1cccc(OC)c1OC (configuration not stated) | 14.6% | 96.5% | 50.5% | 59.1%
28 | Cc1ccc(N2C(=O)C3C(C2=O)C2(c4ccccc4)C(=O)C3(c3ccccc3)C(c3ccccc3)=C2c2ccccc2)cc1 (configuration not stated) | 20.5% | 53.3% | 45.4% | 58.1%
29 | Cc1ccc(Cl)cc1N1CCN(CCCNC(=O)C2CCN(c3nc4ccccc4[nH]3)CC2)CC1 | 20% | 66% | 28.3% | -3.06%
30 | COc1ccc(CCNC(=O)c2cc(S(=O)(=O)N3CC(C)CC(C)C3)ccc2Sc2ccc(F)cc2)cc1OC (configuration not stated) | 10.1% | -11.3% | 17.9% | 20.1%
31 | COc1ccc(-c2nc3cc(Cc4ccc5[nH]c(-c6ccc(OC)cc6)nc5c4)ccc3[nH]2)cc1 | 48.1% | 100% | 17.1% | 103%
32 | Cc1ccc(CSCc2ccc(C(=O)NC3CC3)o2)cc1 | 1.49% | -7.92% | 19.6% | 43.1%
33 | CCOc1ccc2c(c1)CN(Cc1ccc(Cl)cc1)CO2 | 15.1% | 84.1% | 16.2% | 41.4%
